Rows were chosen to be rich in hits. Some 9.2% of all compounds tested hit in one or more screens of this group.
NPC1 promoter act – NPC1 promoter activation | Potency, µM (series often up to 9.22 µM), without a hit: at the top dose activation, hits mostly activators | Huh7 NPC1 promoter luciferase reporter, 24 h | AID 485313 | 320,000 tested, 2.4% active; further: % of control where 0% means no effect; nearly all actives have a fitted effect of over 60% in size
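Luminescence from an NPC1 promoter-driven luciferase reporter in stably transfected Huh7 cells was measured after 24 h compound treatment at 37 °C, followed by 10 min ambient incubation with luciferase detection reagent.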
SMN2 splice enh – SMN2 splice variant enhancement; Potency, µM (highest dose often 46.1 µM), for the others: at the highest dose activity change, positive = activation, usual class: activators; HEK293 SMN2-luciferase splicing reporter, luminescence, 30-36 h; AID 1458; 210,000 tested, 2.8% active; further: % of control where 0% means no effect; nearly all actives have a fitted effect of over 55% in size
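HEK293 cells carry an SMN2 […]–luciferase reporter in which exon 7 inclusion puts luciferase in frame. Cells were plated 10-12 h before compound addition, then incubated 30-36 h at 37C. ONE-Glo luminescence was read; sodium butyrate at 4.5 mM final served as control.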
ELG1 repair inh – ELG1-dependent DNA repair inhibition; HEK293T ELG1-luciferase reporter, luminescence, 16 h; DNA damage induced by 5-fluorouridine; Potency, µM (highest dose often 46.1 µM), without a hit: top-dose activity change, negative = inhibition, most hits filed as inhibitors; 330,000 tested, 2.3% active; AID 504467; further: on the % scale 0 is the no-effect control and ±100 the full control effect; nearly all actives have a fitted effect of over 55% in size
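DMSO vehicle served as the neutral condition. Each well held 2,000 cells given 5-fluorouridine plus compound; after 16 hr at 37 °C/5% CO2, ONE-Glo was added and luciferase measured 30 min later.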
ELG1 genotoxic – induces genotoxicity in HEK293T cells with luciferase-tagged ELG1; 330,000 tested, 1.3% active; HEK293T ELG1-luciferase reporter, luminescence, 16 h; AID 504466; Potency, µM (highest dose often 46 µM), for the others: at the top dose activity change, positive = activation, hits mostly activators; further: % of control where 0% means no effect; nearly all actives have a fitted effect of over 60% in size
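Reporter readout depends on ELG1 protein level, which increases with genetic stress. After 16 hr compound exposure at 37 °C, luciferase activity was quantified using ONE-Glo.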
Rab9 prom act – Rab9 promoter activation | 320,000 tested, 2.8% active | Huh7 Rab9 promoter-luciferase reporter, luminescence, 24 h | Potency, µM (series often up to 9.22 µM), for inactives: top-dose activation, negative = inhibition, actives largely listed as activators | AID 485297; further: % of control where 0% means no effect; nearly all actives have a fitted effect of over 60% in size
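Using Huh7 cells stably transfected with Rab9 promoter–luciferase, compounds were incubated 24 h at 37 °C, 5% CO2; luciferase luminescence was read 10 min after reagent addition.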
FLuc modulator – inhibits or activates purified firefly luciferase, miR-21 counter-screen; P08659; purified FLuc, Km substrates, luminescence inhibition; Potency, µM (highest dose often 57.5 µM), for inactives: at the highest dose activity change, negative = inhibition, actives largely listed as inhibitors; 360,000 tested, 6.9% active; AID 588342;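 further: plate controls were vehicle for no effect and reference inhibitor for full effect; nearly all actives have a fitted effect of over 55% in size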
Target sequence (P08659 whole entry, looked up): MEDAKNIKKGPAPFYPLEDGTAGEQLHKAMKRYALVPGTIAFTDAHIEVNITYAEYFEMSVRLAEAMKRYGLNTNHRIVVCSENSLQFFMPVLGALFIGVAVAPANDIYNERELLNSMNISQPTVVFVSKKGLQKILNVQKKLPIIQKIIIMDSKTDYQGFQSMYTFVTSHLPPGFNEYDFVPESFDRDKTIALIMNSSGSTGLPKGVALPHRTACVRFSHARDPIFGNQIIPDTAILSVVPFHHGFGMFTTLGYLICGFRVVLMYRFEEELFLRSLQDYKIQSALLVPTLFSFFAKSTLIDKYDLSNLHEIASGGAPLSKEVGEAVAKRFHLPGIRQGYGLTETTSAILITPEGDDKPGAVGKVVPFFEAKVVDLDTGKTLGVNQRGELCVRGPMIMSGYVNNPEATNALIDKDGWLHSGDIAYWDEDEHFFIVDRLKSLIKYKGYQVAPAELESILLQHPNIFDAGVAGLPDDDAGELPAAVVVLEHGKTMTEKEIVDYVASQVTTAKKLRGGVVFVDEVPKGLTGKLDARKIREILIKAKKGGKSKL
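Biochemical qHTS of compounds, final roughly 60 µM downward over six points, against 10 nM purified firefly luciferase using Km concentrations of substrates (10 uM D-luciferin, 10 uM ATP) in Tris acetate pH 7.5 buffer; luminescence output.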
The depositor's hits bear a star; ? = inconclusive; / = not tested or not shown; [ ] = remark or other dose. The call rests on the fitted dose curve; in most records, active means well fitted curve in the direction sought with a large enough effect; inconclusive means small, poorly fitted or top-dose-only effect, or another doubt; inactive means no such curve, though single readings can be large; an effect the other way counts as inactive or inconclusive. Potency means the concentration at half of the fitted maximal effect.

SMILES | NPC1 promoter act | SMN2 splice enh | ELG1 repair inh | ELG1 genotoxic | Rab9 prom act | FLuc modulator
O=C(COc1ccccc1)Nc1ccccc1C(=O)NC1CC1 | 0.1% | / | 0.0% | -6.9% | 1.0% | 0.4%
CC(=O)c1cccc(NC(=O)c2c(C)nn(-c3ccccc3)c2Cl)c1 | 21.4% | -6.5% | ? | -4.6% | 11.5% | ?
COc1cc(/C=C/C(=O)NCc2nc3ccccc3[nH]2)cc(OC)c1OC | -3.5% | / | ? | ? | -5.6% | -0.7%
O=C(N/N=C/c1c(Cl)cccc1Cl)c1ccccc1F | 9.8% | 26.4% | ? | -1.2% | 5.9% | -18.7%
CCCOc1ccccc1/C=C(\C#N)C(=O)Nc1cccc(C)n1 | -3.1% | / | 1.0% | 5.3% | -1.0% | 10.7µM*
CN(C)CCNC(=O)c1cc2c(s1)-c1ccccc1OC2 | 17.0% | -11.1% | ? | 23.1µM* | 18.0% | 19µM*
CCOc1ccc(OCc2ccc(C(=O)OCc3ccccn3)o2)cc1 | ? | 8.91µM* | ? | 0.2% | 0.891µM* | ?
COc1ccccc1Nc1nnc(SCC(=O)NC2CC2)s1 | -0.9% | / | ? | 7.1% | 1.9% | -9.3%
COc1ccc2oc(=O)c(/C(C)=N/NC(=O)c3ccncc3)cc2c1 | 1.7% | 0.7% | -2.9% | -0.6% | -5.3% | 1.1%
CCN(CC)C(=O)Cn1cc(C(=O)C(=O)NCCc2c[nH]c3ccccc23)c2ccccc21 | ? | / | -9.8% | -2.9% | 2.4% | -12.2%
O=C(Nc1ccccc1C(=O)Nc1ccccc1)c1ccco1 | -0.5% | / | 16.4% | 3.6% | -1.4% | -1.9%
C/C(=N/NC(=O)c1cc2ccccc2cc1O)c1ccco1 | 2.82µM* | / | ? | ? | 1.58µM* | 5.36µM*
COc1ccc(/C=C2\N=C(c3ccccc3Cl)NC2=O)cc1 | -29.9% | / | ? | 4.2% | -15.8% | 1.69µM*
c1ccc(-c2cn(-c3ccccc3)c3[n+]2CCCS3)cc1 | -5.9% | / | 20.6µM* | -14.6% | -19.6% | -0.3%
COc1ccccc1-c1nc(-c2cccc(C)c2)no1 | 0.316µM* | 4.47µM* | ? | 1.16µM* | 0.112µM* | 1.2µM*
O=C(Nc1ccc(Br)cc1)c1ccc(F)c(S(=O)(=O)N2CCCc3ccccc32)c1 | / | / | / | / | / | -9.6%
Cc1c(C(=O)N2CCN(C(c3ccccc3)c3ccccc3)CC2)oc2ccccc12 | -2.7% | / | 16.6% | 2.7% | -2.0% | 0.6%
COC(=O)c1ccc(CSc2ncnc3c2nnn3-c2ccc(OC)cc2)o1 | 11.6% | -1.0% | 5.1% | 2.0% | -3.5% | 21.3µM*
CCOC(=O)c1sc(Nc2ccc(OCC)cc2)nc1C | -1.6% | / | -2.7% | 7.1% | -1.3% | ?
Cc1c(C(=S)Nc2ccccc2)cnn1-c1ccccc1 | ? | 5.3% | 21.5% | 0.8% | ? | 15.1µM*
CC(C)(C)C(=O)NC1=NN(c2c(Cl)cc(Cl)cc2Cl)C(=O)C1 | -10.9% | / | 5.9% | -2.9% | -2.7% | 2.8%
COC(=O)c1ccc(COc2ccc(/C=N/Nc3cccc(C(=O)O)c3)cc2)cc1 | 0.708µM* | / | ? | ? | 0.398µM* | 2.69µM*
O=c1oc(-c2ccccc2)nc2sc3c(c12)CCC3 | -0.6% | ? | ? | 0.3% | 10.2% | 2.39µM*
O=C(COC(=O)c1cccc(Br)c1)NCCc1ccccc1 | -1.0% | 21.5% | 6.4% | 2.8% | -4.7% | -1.4%
CCOC(=O)C1(Cc2cccc(OC)c2)CCCN(C(=O)c2cc(C)[nH]n2)C1 (stereo unspecified) | -2.6% | / | -17.0% | -5.4% | -2.4% | 1.0%
SMILES | NPC1 promoter act | SMN2 splice enh | ELG1 repair inh | ELG1 genotoxic | Rab9 prom act | FLuc modulator
Cc1ccc(C(=O)OCC(=O)Nc2ccc3c(c2)OCO3)o1 | 17.3% | 11.0% | ? | 13.0% | 14.6% | -15.3%
O=C1/C(=C/c2ccco2)CCc2ccccc21 | 3.98µM* | ? | ? | 7.31µM* | ? | 2.13µM*
N#C/C(=C\c1ccc(OCc2ccc(F)cc2)cc1)C(=O)Nc1cccc(C(=O)O)c1 | 6.2% | / | ? | ? | 16.4% | ?
COc1ccc(NC(=O)CSc2nc(-c3ccccc3)[nH]c2-c2ccccc2)cc1OC | / | -11.8% | / | / | / | -16.4%
C=CCn1c(SCC(=O)Nc2ccc(N3CCOCC3)cc2)nnc1-c1ccncc1 | 8.1% | / | 23.6% | 0.6% | 9.3% | ?
N#Cc1c[nH]n2c(NC3CCCCC3)c(-c3cccc(Cl)c3)nc12 | / | / | / | / | / | -7.6%
CC(C)(C)c1ccc(OCCOc2ccc(C(C)(C)C)cc2NC=O)c(NC=O)c1 | -2.8% | / | ? | -12.9% | -2.6% | -2.0%
CCOC(Cn1c(SCC(=O)Nc2cc(C)on2)nc2ccccc2c1=O)OCC | 1.8% | / | -0.3% | -1.0% | -2.7% | 1.6%
Cc1ccc(NC(=S)NNC(C)(C)C)cc1 | 11.4% | / | -2.8% | -6.8% | 17.5% | ?
O=C(CN1CCOCC1)Nc1nc(-c2ccccc2Cl)cs1 | -5.8% | / | 7.6% | 3.4% | -0.6% | -0.3%
CCOc1ccc2nc(N3CCCC(C(=O)Nc4cccc(Cl)c4C)C3)sc2c1 (stereo unspecified) | / | 7.94µM* | / | / | / | 3.38µM*
Cc1onc(-c2ccccc2)c1C(=O)OCC(=O)Nc1cccc(Cl)c1 | 0.5% | / | 13µM* | -9.0% | -1.6% | 0.6%
Cn1c(N2CCN(c3ccccn3)CC2)nc2c1c(=O)n(Cc1ccc(Cl)cc1)c(=O)n2C | -2.0% | -56.5% | 16.4µM* | -23.6% | -12.4% | -0.7%
CCOc1ccc2nc(NC(=O)CS(=O)(=O)c3ccc(Cl)cc3)sc2c1 | / | / | / | / | / | -2.8%
CC(=O)Nc1cccc(/C(C)=N/NC(=O)c2cccs2)c1 | 0.5% | ? | ? | ? | 2.3% | 19µM*
COc1ccccc1NS(=O)(=O)c1cccc(NC(=O)c2cc3ccccc3oc2=O)c1 | 2.51µM* | 14.1µM* | ? | 23.1µM* | 3.16µM* | 10.7µM*
Nc1nc2ccccc2cc1-c1cccs1 | 4.47µM* | / | ? | ? | ? | 10.7µM*
Cc1nc2ccc(NC(=O)COc3cccc(F)c3)cc2s1 | -3.2% | -9.9% | 0.1% | 5.5% | -3.4% | ?
O=c1cc(-c2ccccc2)nc2nc(-c3ccco3)[nH]n12 | 14.5% | ? | ? | ? | 10.9% | 3.38µM*
CC(=O)Nc1ccc(-c2csc(NC(=O)C3=COCCO3)n2)cc1 | 29.5% | / | 25.7% | 1.1% | ? | -16.6%

Compound activity as filed in PubChem.
